Assay results from the supplement of paper PMC10646978.
± gives the standard deviation.

Key:
Conditions in all cases: modulator concentration 10 µM
[1] = tested on: RAW-Dual (murine macrophage reporter line); assay: NF-kB reporter (SEAP) activity fold change vs agonist alone; higher = enhanced NF-kB activity
Outline: (§1)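 RAW-Dual murine macrophage reporter cells were seeded at 50 000 per well in 384-well plates and pre-incubated 1 hour at 37 °C with compound pin-transferred to 10 μM final. After 1 hour, a PRR agonist was added and cells incubated overnight. Supernatant NF-κB (SEAP, QUANTI-Blue, 620 nm absorbance) and IRF (Lucia luciferase, QUANTI-Luc, luminescence) signals were divided by the mean agonist-only control on the same plate to give fold change. Two replicate plates were averaged, with errors by propagation.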

[2] = tested on: RAW-Dual (murine macrophage reporter line); assay: IRF reporter (Lucia luciferase) activity fold change vs agonist alone; higher = enhanced IRF activity
Outline: as §1

[3] = tested on: RAW-Dual (murine macrophage reporter line); assay: viability score (confluency relative to resting cells, overnight) (fraction); higher = more viable, active = viable (0.7 or more)
Outline: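 In 384-well plates, RAW-Dual macrophages received compound at a final 10 μM overnight. Two confluency masks were then made with IncuCyte software from IncuCyte images of all imaged wells. The viability score is defined as confluency relative to resting cells. Passing the cutoff required both masks to lie above 70% of resting cells.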

[4] = agonist: CpG ODN 1826 0.5 ug/mL

Q: Which results are given for `CCN(CC)CCNC(=O)c1c(C)[nH]c(/C=C2\C(=O)Nc3ccc(F)cc32)c1C`?
A: NF-kB reporter [1, 4]: 0.102 ± 0.0079; NF-kB reporter ([1]; agonist: LPS 0.1 ug/mL): 0.192 ± 0.015; NF-kB reporter ([1]; agonist: MPLA […]): 0.475 ± 0.031; IRF reporter ([2]; agonist: 3'3'-cGAMP 10 ug/mL): 0.0578 ± 0.003; IRF reporter ([2]; agonist: LPS 0.1 ug/mL): 0.0794 ± 0.014; IRF reporter ([2]; agonist: MPLA […]): 0.0928 ± 0.022; viability score [3]: 0.359 (inactive)

Q: `CCN(CC)CCOC(=O)C(c1ccccc1)c1ccccc1` [Prestw-75] was tested. Which NF-kB reporter [1, 4] did it give?
A: 0.712 ± 0.11

Q: And the NF-kB reporter ([1]; agonist: LPS 0.1 ug/mL)?
A: 1.14 ± 0.14

Q: And the NF-kB reporter ([1]; agonist: MPLA […])?
A: 1.91 ± 0.9

Q: What about the IRF reporter ([2]; agonist: 3'3'-cGAMP 10 ug/mL) of the same molecule?
A: 1.2 ± 0.038

Q: And the IRF reporter ([2]; agonist: LPS 0.1 ug/mL)?
A: 0.922 ± 0.09

Q: What about the IRF reporter ([2]; agonist: MPLA […]) of the same molecule?
A: 1.09 ± 0.12

Q: And the viability score [3]?
A: 0.91 (active)

Q: How did the NF-kB reporter [1, 4] turn out when `c1ccc(OCCOc2ccc(Nc3ccnc4cc5ccccc5cc34)cc2)cc1` was run?
A: 0.294 ± 0.05

Q: And the NF-kB reporter ([1]; agonist: LPS 0.1 ug/mL)?
A: 1.04 ± 0.067

Q: What about the NF-kB reporter ([1]; agonist: MPLA […]) of the same molecule?
A: 1.8 ± 0.17

Q: And the IRF reporter ([2]; agonist: 3'3'-cGAMP 10 ug/mL)?
A: 0.896 ± 0.035

Q: What about the IRF reporter ([2]; agonist: LPS 0.1 ug/mL) of the same molecule?
A: 1.48 ± 0.13

Q: And the IRF reporter ([2]; agonist: MPLA […])?
A: 1.78 ± 0.17

Q: And the viability score [3]?
A: 0.23 (inactive)

Q: What does the source list for `CCOc1nc2cccc(C(=O)O)c2n1Cc1ccc(-c2ccccc2-c2nc(=O)o[nH]2)cc1`?
A: NF-kB reporter [1, 4]: 1.29 ± 0.17; NF-kB reporter ([1]; agonist: LPS 0.1 ug/mL): 1.14 ± 0.32; NF-kB reporter ([1]; agonist: MPLA […]): 1.12 ± 0.073; IRF reporter ([2]; agonist: 3'3'-cGAMP 10 ug/mL): 0.886 ± 0.042; IRF reporter ([2]; agonist: LPS 0.1 ug/mL): 1.41 ± 0.38; IRF reporter ([2]; agonist: MPLA […]): 1.31 ± 0.12; viability score [3]: 1 (active)

Q: Which results are given for `O=C(NN=Cc1c(Br)sc2ccccc12)c1cccc(Cl)c1`?
A: NF-kB reporter [1, 4]: 0.972 ± 0.082; NF-kB reporter ([1]; agonist: LPS 0.1 ug/mL): 0.88 ± 0.17; NF-kB reporter ([1]; agonist: MPLA […]): 1.18 ± 0.056; IRF reporter ([2]; agonist: 3'3'-cGAMP 10 ug/mL): 0.738 ± 0.12; IRF reporter ([2]; agonist: LPS 0.1 ug/mL): 0.952 ± 0.045; IRF reporter ([2]; agonist: MPLA […]): 1.49 ± 0.1; viability score [3]: 0.887 (active)

Q: For `CNC(=O)[C@H](Cc1ccccc1)NC(=O)[C@H](CC(C)C)[C@H](CSc1cccs1)C(=O)NO`, which NF-kB reporter [1, 4] is on record?
A: 1.23 ± 0.093

Q: And the NF-kB reporter ([1]; agonist: LPS 0.1 ug/mL)?
A: 1.22 ± 0.13

Q: What about the NF-kB reporter ([1]; agonist: MPLA […]) of the same molecule?
A: 1.01 ± 0.048

Q: What about the IRF reporter ([2]; agonist: 3'3'-cGAMP 10 ug/mL) of the same molecule?
A: 0.96 ± 0.15

Q: And the IRF reporter ([2]; agonist: LPS 0.1 ug/mL)?
A: 1.05 ± 0.15

Q: And the IRF reporter ([2]; agonist: MPLA […])?
A: 0.947 ± 0.28

Q: And the viability score [3]?
A: 0.999 (active)

Q: Which results are given for `O=C(C=Cc1ccc(-c2cccc(Cl)c2)o1)c1ccc(Cl)cc1`?
A: NF-kB reporter [1, 4]: 0.755 ± 0.085; NF-kB reporter ([1]; agonist: LPS 0.1 ug/mL): 0.746 ± 0.038; NF-kB reporter ([1]; agonist: MPLA […]): 0.857 ± 0.079; IRF reporter ([2]; agonist: 3'3'-cGAMP 10 ug/mL): 0.446 ± 0.031; IRF reporter ([2]; agonist: LPS 0.1 ug/mL): 0.896 ± 0.058; IRF reporter ([2]; agonist: MPLA […]): 0.724 ± 0.14; viability score [3]: 0.957 (active)

Q: What does the source list for `CN1C(=O)C(=C2SC(=S)N(C(CCC(=O)O)C(=O)O)C2=O)c2ccccc21` (stereo not drawn)?
A: NF-kB reporter [1, 4]: 0.793 ± 0.053; NF-kB reporter ([1]; agonist: LPS 0.1 ug/mL): 1.02 ± 0.07; NF-kB reporter ([1]; agonist: MPLA […]): 0.845 ± 0.064; IRF reporter ([2]; agonist: 3'3'-cGAMP 10 ug/mL): 0.942 ± 0.035; IRF reporter ([2]; agonist: LPS 0.1 ug/mL): 1.28 ± 0.086; IRF reporter ([2]; agonist: MPLA […]): 1.03 ± 0.093; viability score [3]: 1.01 (active)

Q: Which results are given for `COC(=O)C1=C(C)NC(=O)CC1c1cc([N+](=O)[O-])ccc1Cl` (stereo not drawn)?
A: NF-kB reporter [1, 4]: 0.933 ± 0.055; NF-kB reporter ([1]; agonist: LPS 0.1 ug/mL): 0.986 ± 0.11; NF-kB reporter ([1]; agonist: MPLA […]): 0.955 ± 0.058; IRF reporter ([2]; agonist: 3'3'-cGAMP 10 ug/mL): 0.966 ± 0.032; IRF reporter ([2]; agonist: LPS 0.1 ug/mL): 1.16 ± 0.099; IRF reporter ([2]; agonist: MPLA […]): 0.994 ± 0.24; viability score [3]: 0.988 (active)

Q: For `Cc1onc(-c2ccccc2)c1-c1ccc(S(N)(=O)=O)cc1`, which NF-kB reporter [1, 4] is on record?
A: 1.64 ± 0.26

Q: What about the NF-kB reporter ([1]; agonist: LPS 0.1 ug/mL) of the same molecule?
A: 1.08 ± 0.4

Q: And the NF-kB reporter ([1]; agonist: MPLA […])?
A: 1.25 ± 0.3

Q: And the IRF reporter ([2]; agonist: 3'3'-cGAMP 10 ug/mL)?
A: 1.02 ± 0.031

Q: What about the IRF reporter ([2]; agonist: LPS 0.1 ug/mL) of the same molecule?
A: 1.02 ± 0.2

Q: What about the IRF reporter ([2]; agonist: MPLA […]) of the same molecule?
A: 0.898 ± 0.11

Q: And the viability score [3]?
A: 0.98 (active)

Q: What does the source list for `c1ccc(CN2CCN(c3cc(-c4cccnc4)n[nH]3)CC2)cc1`?
A: NF-kB reporter [1, 4]: 0.805 ± 0.043; NF-kB reporter ([1]; agonist: LPS 0.1 ug/mL): 1.06 ± 0.096; NF-kB reporter ([1]; agonist: MPLA […]): 1.21 ± 0.092; IRF reporter ([2]; agonist: 3'3'-cGAMP 10 ug/mL): 1.09 ± 0.051; IRF reporter ([2]; agonist: LPS 0.1 ug/mL): 1.37 ± 0.31; IRF reporter ([2]; agonist: MPLA […]): 1.56 ± 0.59; viability score [3]: 0.98 (active)

Q: For `COc1ccc(C(=O)Nc2nc(C)c(C)s2)cc1OC`, which NF-kB reporter [1, 4] is on record?
A: 0.904 ± 0.093

Q: And the NF-kB reporter ([1]; agonist: LPS 0.1 ug/mL)?
A: 1.02 ± 0.056

Q: What about the NF-kB reporter ([1]; agonist: MPLA […]) of the same molecule?
A: 0.994 ± 0.064

Q: What about the IRF reporter ([2]; agonist: 3'3'-cGAMP 10 ug/mL) of the same molecule?
A: 0.981 ± 0.024

Q: And the IRF reporter ([2]; agonist: LPS 0.1 ug/mL)?
A: 1.55 ± 0.26

Q: And the IRF reporter ([2]; agonist: MPLA […])?
A: 1.16 ± 0.27

Q: And the viability score [3]?
A: 1.01 (active)

Q: Which results are given for `O=C(Nc1ccc(F)cc1)c1ccco1`?
A: NF-kB reporter [1, 4]: 0.904 ± 0.074; NF-kB reporter ([1]; agonist: LPS 0.1 ug/mL): 1.11 ± 0.12; NF-kB reporter ([1]; agonist: MPLA […]): 1 ± 0.038; IRF reporter ([2]; agonist: 3'3'-cGAMP 10 ug/mL): 0.879 ± 0.15; IRF reporter ([2]; agonist: LPS 0.1 ug/mL): 1.03 ± 0.042; IRF reporter ([2]; agonist: MPLA […]): 0.915 ± 0.11; viability score [3]: 0.996 (active)

Q: For `CCCc1cc(=O)[nH]c(=S)[nH]1`, which NF-kB reporter [1, 4] is on record?
A: 1.37 ± 0.11

Q: What about the NF-kB reporter ([1]; agonist: LPS 0.1 ug/mL) of the same molecule?
A: 1.07 ± 0.05

Q: And the NF-kB reporter ([1]; agonist: MPLA […])?
A: 1.3 ± 0.11

Q: And the IRF reporter ([2]; agonist: 3'3'-cGAMP 10 ug/mL)?
A: 0.611 ± 0.028

Q: And the IRF reporter ([2]; agonist: LPS 0.1 ug/mL)?
A: 1.03 ± 0.082

Q: What about the IRF reporter ([2]; agonist: MPLA […]) of the same molecule?
A: 0.903 ± 0.076

Q: What about the viability score [3] of the same molecule?
A: 1.02 (active)
